51 molecules from PubChem BioAssay AID1851 (National Center for Advancing Translational Sciences (NCATS), 2009) can be followed below.

“And” between values parts separate entries of the source, which are not always exact repeats. Identical values can stand only once. Screen size: about 16,000 compounds; about 5,100 (32%) were called active. Another 25% or so got no clear call; they are omitted. This is one part of the list. A number with no mark means an inactive call. The call rests on the fitted dose curve; in most records, active means well fitted curve in the direction sought with a large enough effect; inconclusive means small, poorly fitted or top-dose-only effect, or effect the other way; inactive means no such curve, though single readings can be large or run the other way.
On the % scale 0 is the no-effect control and ±100 the full control effect.

Cytochrome P450 3A4 (Homo sapiens), sequence (P08684 whole entry, looked up): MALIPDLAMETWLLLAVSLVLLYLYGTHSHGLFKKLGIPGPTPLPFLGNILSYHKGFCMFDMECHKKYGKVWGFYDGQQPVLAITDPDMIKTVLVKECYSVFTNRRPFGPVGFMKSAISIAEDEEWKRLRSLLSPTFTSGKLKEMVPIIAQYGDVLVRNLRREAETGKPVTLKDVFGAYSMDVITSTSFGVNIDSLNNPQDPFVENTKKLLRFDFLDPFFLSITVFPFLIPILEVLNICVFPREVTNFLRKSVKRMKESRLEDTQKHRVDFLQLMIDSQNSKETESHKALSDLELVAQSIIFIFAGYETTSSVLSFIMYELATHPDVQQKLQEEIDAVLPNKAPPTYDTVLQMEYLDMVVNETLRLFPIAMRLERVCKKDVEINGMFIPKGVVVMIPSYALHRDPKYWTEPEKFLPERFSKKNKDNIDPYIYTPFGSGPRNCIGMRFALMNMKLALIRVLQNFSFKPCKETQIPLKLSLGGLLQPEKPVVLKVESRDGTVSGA

This assay has as its target Cytochrome P450 3A4 (Homo sapiens) (UniProt P08684). The experiment in a line: Cytochrome panel assay with activity outcomes. Particulars: recombinant CYP, pro-luciferin dealkylation, luminescence, p450-cyp3a4; series mostly up to 57.1 µM; activity, negative = inhibition: at the top concentration.
On to `COCCn1c(=O)c(-c2ccc(F)cc2)nc2cnc(N(C)C)nc21`, for which the “activity, negative = inhibition” value is -3.27%. Take `C[C@@H](C(=O)O)c1ccc(C[C@@H]2CCCC2=O)cc1`: the “activity, negative = inhibition” value is 7.6%.

Take `O=C(CCc1ccc(S(=O)(=O)NC2CCCCC2)cc1)N(Cc1ccccc1)Cc1ccccc1`: the AC50 was 3.16 µM (active). Regarding `O=C(c1ccco1)N1CCC[C@@]2(CCN(c3ccccc3)C2)C1`, the AC50 is 12.6 µM (active). The same measure, in the same setting: with `OCc1ccc(-c2nn(Cc3ccccc3)c3ccccc23)o1` the figure was 12.6 µM (active).

For `O=C(c1cnccn1)N1CCC2(CCCN(Cc3nccs3)C2)CC1`, the AC50 is 12.6 µM (active). As for `COCC1C2CC[C@H]3C(OCc4ccc(F)cc4C(F)(F)F)OC[C@]4(C)[C@H]3C2=C(CN4C(=O)OC(C)(C)C)[C@H](C)C1COC` (stereo partly specified), the half-maximal activity concentration (AC50) is 15.8 µM (active).

As for `COC(=O)Nc1ccc2[nH]cc(CCNC(C)=O)c2c1`, the AC50 result was “inactive”. On to `Cc1ccc(NC(=O)CC2CS(=O)(=O)CC2CC(=O)Nc2ccc(C)c(C)c2)cc1C` (stereo unspecified), for which the AC50 was 3.98 µM (active).

On to `COc1ccc(S(=O)(=O)N2CCN(CC(=O)Nc3cccc(F)c3)CC2)cc1`, for which the AC50 was 7.94 µM (active). On to `O=C(N/C(=C\c1cccs1)C(=O)N1CCCCCC1)c1ccccc1`, for which the AC50 is 7.94 µM (active). For `COc1ccc2nc(C)cc(SCC(=O)NNC(=O)COc3ccc(C)cc3)c2c1`, the AC50 was 2.24 µM (active). Regarding `O=C(Nc1cnc2ccccc2c1)c1cccc(-n2cnnn2)c1`, the “activity, negative = inhibition” value is 20.1%. For `O=C(NC(NCc1ccccc1)C(Cl)(Cl)Cl)c1cccnc1` (stereo unspecified), the AC50 is 12.6 µM (active). On to `CCOC(=O)N1CCN(c2nc(-c3ccco3)cc(C(F)(F)F)n2)CC1`, for which the “activity, negative = inhibition” value is -18%. As to `O=C(/C=C/c1cccc(Cl)c1)Nc1ccncc1`, the AC50 was 0.178 µM (active). Take `CC(=NCCN1CCN(C(=S)Nc2ccccc2)CC1)C1=C(O)CC(C)(C)CC1=O`: the activity, negative = inhibition is -20.4% [at 11.4 µM]. On to `COc1ccc(C2=NOC(C(=O)NCCN3CCOCC3)C2)cc1` (stereo unspecified), for which the “activity, negative = inhibition” value is -26.8%.

Take `CCCCS(=O)(=O)NC1=NCN(Cc2ccco2)CN1`: the “activity, negative = inhibition” value was -13.9%. `C[N+]1(CCC[N+]2(C)C[C@H]3[C@H](C2)[C@H]2C=C[C@@H]3CC2)CCOCC1` (stereo partly specified): the activity, negative = inhibition is 31.7% [at 11.4 µM]. Same read-out and setting: with `CCN1C(=O)[C@H]2[C@@H]3[C@H](O)[C@H](O)CC(=O)[C@H]3CC[C@H]2C1=O` the figure was -13.1% [at 11.4 µM] and -13% [at 11.4 µM]; with `O=C(O)[C@H]1[C@H](C(=O)O)[C@H](C(=O)O)C[C@@H]1C(=O)O`, -3.42% [at 11.4 µM].

In the case of `COC(=O)C(NC(=O)c1ccc(Cl)cc1)(Nc1nc(C)cs1)C(F)(F)F` (stereo unspecified), the AC50 was 14.1 µM (active).

For the molecule `CCOC(=O)C1=C(CSc2nc3ccccc3s2)NC(=O)NC1c1cc(C)ccc1C` (stereo unspecified), the AC50 is 4.47 µM (active).

Consider `Cc1c(CCO)c(=O)n(C)n1C(=O)c1ccc(F)cc1`, for which the “activity, negative = inhibition” value is -28.6%.

Consider `N=c1c(C(=O)NC2CCCC2)cc2c(=O)n3ccccc3nc2n1C1CCCC1`, for which the “activity, negative = inhibition” value is 6.82%. The same measure, in the same setting: with `CNc1ccnc(-c2ccccc2CN(C)C)n1` the figure was -20.8%. On to `CC(C)c1ccc(/C=C2\C=C(c3ccc4ccccc4c3)OC2=O)cc1`, for which the activity, negative = inhibition was -9.49% [at 11.4 µM]. Consider `COc1ccc(O[C@H]2C=C[C@@H](c3ccccc3)O[C@H]2CO/N=C\C[C@@H]2C=C[C@H](OC(C)=O)[C@H](COC(C)=O)O2)cc1`, for which the AC50 was 3.98 µM (active). `COc1ccc(NC(=O)N2CC3(CCN(C(=O)c4ccco4)CC3)C2)cc1`: the “activity, negative = inhibition” value is -10.7%. Still for that read-out and setting: with `COc1ccc(C(=O)O/N=C/c2ccc(S(=O)c3ccc(Cl)cc3)nc2)cc1` (stereo unspecified) the figure was 7.76%.

Turning to `Clc1ccc2c(c1)N(CCCN1CCCC13CCCCC3)c1ccccc1S2`, the activity, negative = inhibition was -16.3% [at 11.4 µM]. The same measure, in the same setting: with `N=C(N)SCCc1ccc(OCc2ccc([N+](=O)[O-])cc2)cc1` the figure was -23.5%. Consider `O=C1c2ccccc2N[C@H](c2cc(Cl)cc(Cl)c2O)N1CCc1ccccn1`, for which the AC50 was 0.794 µM (active). With `O=C1C[C@@H](O)[C@@H](O)[C@H]2[C@@H]3C(=O)N(Cc4ccccc4)C(=O)[C@@H]3CC[C@H]12`, the activity, negative = inhibition was -12.1% [at 11.4 µM] and -10.8% [at 11.4 µM].

`CC1=C[N+](=O)c2ccccc2[N+]1=O`: the activity, negative = inhibition was -3.77% [at 11.4 µM]. The same measure, in the same setting: with `Cc1nc(C(=O)Nc2cccc(Cl)c2Cl)nn1-c1cc(OC(C)C)c(Cl)cc1Cl` the figure was -26.4%; with `Cc1ccc(C(=O)N/N=C/c2ccc([N+](=O)[O-])s2)cc1`, -26.6%. Take `Cn1cnc([N+](=O)[O-])c1SCC(=O)O`: the activity, negative = inhibition was -11.5% [at 11.4 µM]. Turning to `COc1cccc(-c2nc(NCCNC(C)=O)c3ccccc3n2)c1`, the AC50 was 12.6 µM (active). Take `COc1cccc(Nc2ncc3nc(C)c(=O)n(-c4ccccc4)c3n2)c1`: the AC50 was 15.8 µM (active). Consider `COc1ccc(/C=C/C(=O)Nc2nc(C)cc(C)n2)cc1OC`, for which the “activity, negative = inhibition” value was 2.05% [at 2.29 µM].

On to `CCc1cc2c(nc1CC)CCN(CC/C(C)=N/O[C@@H](C)c1cc(-c3c(C)cc(C)cc3C)no1)C2`, for which the AC50 was 3.98 µM (active). Regarding `Cc1ccc(S(=O)(=O)N[C@H]2COC(=O)C/C=C\[C@@H](C)[C@H](NS(=O)(=O)c3ccc(C)cc3)COC(=O)[C@H](C)NC(=O)C/C=C\[C@H]2C)cc1`, the activity, negative = inhibition was -35.2% [at 11.4 µM]. Turning to `Cn1ncc2c(Cl)ncnc21`, the “activity, negative = inhibition” value was -9.04% [at 11.4 µM].

For `O=C(O)CCNc1ncnc2nc[nH]c12`, the “activity, negative = inhibition” value is -0.12% [at 11.4 µM].

As to `COc1cc(C2C(C(=O)OCCC#N)=C(C)NC3=C2S(=O)(=O)c2ccccc23)cc(OC)c1OC` (stereo unspecified), the AC50 was 5.01 µM (active). On the same count and under the same terms, with `Cc1cc(C)cc(C(=O)N(NC(=O)Nc2ccc(Cl)cc2)C(C)(C)C)c1` the figure was 15.8 µM (active).

Turning to `CCOc1ccc(C(=O)Nc2ccccc2N2CCCC2)cc1`, the activity, negative = inhibition was -11.9% [at 2.29 µM]. Take `COc1cc(C2SCCCCCCCCCCSC(c3ccc(O)c(OC)c3)SCCCCCCCCCCS2)ccc1O` (stereo unspecified): the activity, negative = inhibition was 12.5% [at 11.4 µM]. Still for that read-out and setting: with `Cc1o[nH]c(=O)c1CC[C@H](N)C(=O)O` the figure was -16.4%.

As a reminder, the AC50 is the concentration giving half of the maximal activity seen.
